# Screens as filed in PubChem BioAssay.
# A selection: hits, their analogues and other compounds. The true share with any hit is near 8.6%.
# MARV entry inh – qHTS for Inhibitors of binding or entry into cells for Marburg Virus; 18,000 tested, 6.5% active; Potency, µM (doses to about 49.2 µM), hits mostly inhibitors; Marburg virus pseudotype entry/binding inhibition, cell-based; AID 720532, 2013
# Lassa entry – qHTS for Inhibitors of binding or entry into cells for Lassa Virus | Lassa virus pseudotyped entry inhibition, cell-based qHTS | AID 720533, 2013 | 18,000 tested, 4.1% active | Potency, µM (series often up to 49.2 µM), actives largely listed as inhibitors
# A number is an active result; n = inactive; u = inconclusive; x = no result given; ! = not active in a repeat; [ ] = remark or other dose. The call rests on the fitted dose curve; tested in HEK293 cells.
SMILES,MARV entry inh,Lassa entry
CC(CN1c2ccccc2Sc2ccccc21)N(C)C (stereo not drawn),13µM,32µM!
CCOC(=O)NN=C1C[C@@H](O)[C@@H](O)[C@@H]2[C@H]3C(=O)N(Cc4ccc5c(c4)OCO5)C(=O)[C@@H]3CC[C@@H]12,n[8.59 µM],n[8.59 µM]
CCCOC(=O)c1ccccc1O,n,n
COc1cc(O)c2c(c1)oc(=O)c1c3cc(O)c(O)cc3oc21,11µM,u
CC1OC(O[C@@H]2C(O)CC(O[C@@H]3C(O)C[C@@H](OC4CC[C@]5(C)[C@H](CC[C@H]6[C@@H]5CC[C@]5(C)C(C7=CC(=O)OC7)C(O)C[C@@]65O)C4)OC3C)OC2C)CC(O)C1O (stereo partly drawn),0.631µM,5.01µM
CC1CN(CCC(=O)N2CCCC(C(=O)c3nccn3C)C2)Cc2cc(Cl)ccc2O1 (stereo not drawn),n,n
CC[C@H](C)[C@H](NC(=O)[C@H](CC(=O)O)NC(=O)[C@H](CC(C)C)NC(=O)[C@H](Cc1cnc[nH]1)NC(=O)[C@H](C)NC(=O)[C@H](Cc1ccccc1)NC(=O)[C@H](Cc1ccc(O)cc1)NC(=O)[C@@H](NC(=O)[C@H](C)NC(=O)[C@H](CCC(=O)O)NC(=O)[C@H](CCCCN)NC(=O)[C@H](CC(=O)O)NC(=O)[C@H](CCSC)NC(=O)[C@H](CC(C)C)NC(C)=O)C(C)C)C(=O)N[C@H](C(=O)N[C@@H](Cc1c[nH]c2ccccc12)C(=O)O)[C@@H](C)CC,n,n
CN1CC[C@@]23CCCCC2C1Cc1ccc(O)cc13 (stereo partly drawn),n,n
COC(=O)C1(C(=O)OC)CC2=C[C@H](CC2=O)Cc2ccccc2[C@@H]1C[N+](=O)[O-],n,n
COc1ccc2c(c1OC)C(Cc1ccccc1)N1CCc3cc4c(cc3C1=C2)OCO4 (stereo not drawn),u,25µM
Cc1cc(C)cc(CN2CCOc3ccc(CN4CCC(O)(c5cccnc5)CC4)cc3C2)c1,u,n
COc1cccc(-c2ccnc(-n3ncc(C(=O)NCC(C)(C)CN(C)C)c3C)n2)c1,n,n
CC(=CC[Si](C)(C)C)CCC=O,n[8.59 µM],x
COc1c(O)cc2c(=O)oc3c(OC)c(O)cc4c(=O)oc1c2c34,n,n
Cc1cnc(CNc2ncnc3ccc(-c4ccccc4C#N)cc23)cn1,n,n
COC(=O)[C@@H]1CCCN1C(=O)c1cnn(-c2ncc3c(n2)-c2ccccc2CCC3)c1C1CC1,n,n
CO[C@H]1[C@H](NC(=O)c2cccs2)c2ccccc2C12CCN(Cc1cccn1-c1ccccn1)CC2,u,n
CCCCOCC1CN(CCCC)S(=O)(=O)c2c(Oc3ccc(SC)c(C)c3)cccc2O1 (stereo not drawn),n,n
CN1C2CCC1CC(OC(=O)C1CCC(C(=O)OC3CC4CCC(C3)N4C)(c3ccccc3)c3ccccc31)C2 (stereo not drawn),6.3µM,u
CSc1ncccc1C(=O)NCC1Cc2cc(F)cc(-c3cncnc3)c2O1 (stereo not drawn),n,n
CCCCCCCCCCCCCCCC(=O)O,n,n
CC(C)C[C@H](NC(=O)[C@H](CCCCN)NC(=O)[C@H](CCCNC(=N)N)NC(=O)[C@H](C)NC(=O)[C@H](CO)NC(=O)[C@H](CCCCN)NC(=O)[C@H](CCCNC(=N)N)NC(=O)[C@H](C)NC(=O)CNC(=O)[C@@H](NC(=O)[C@H](Cc1ccccc1)NC(=O)CNC(=O)CNC(=O)[C@@H](N)Cc1ccccc1)[C@@H](C)O)C(=O)N[C@@H](C)C(=O)N[C@@H](CC(N)=O)C(=O)N[C@@H](CCC(N)=O)C(=O)O,n,n
Nc1ccccc1,n,n
O=C(O)c1ccc(-c2c3nc(c(-c4ccc(C(=O)O)cc4)c4ccc([n-]4)c(-c4ccc(C(=O)O)cc4)c4nc(c(-c5ccc(C(=O)O)cc5)c5ccc2[n-]5)C=C4)C=C3)cc1.[Mn+3],n,n
CC1(C)C(=O)NC2=C1C(=O)C(=O)c1ccccc12,4µM,13µM
SMILES,MARV entry inh,Lassa entry
CC(=O)Oc1c2c(c(CC=C(C)C)c3c1C(=O)C1=CC4CC5C(C)(C)OC(C/C=C(\C)C(=O)O)(C4=O)[C@]15O3)OC(C)(CCC=C(C)C)C=C2 (stereo partly drawn),2.82µM,u
O=C(NCC1CCC2(CCN(Cc3cccc(-c4ccco4)c3)CC2)O1)c1ccccc1 (stereo not drawn),u,n
COc1ccc2c(c1)OCc1c-2oc2cc(OC)ccc12,n,n
COC(=O)C1=C[C@H]([C@@H](C)[C@H](OC)c2ccccc2Br)[C@H]2c3ccccc3O[C@@H]12,u,1.7µM
COC(=O)[C@]1(C)CC[C@@]2(C)CC[C@@]3(C)C4=CCc5c(cc(O)c(O)c5C)[C@]4(C)CC[C@@]3(C)C2C1 (stereo partly drawn),u,18µM
CC[C@H](C)[C@H](NC(=O)[C@H](Cc1ccccc1)NC(=O)[C@H](C)NC(=O)[C@H](CC(=O)O)NC(=O)[C@H](CCCCN)NC(=O)[C@H](CO)NC(=O)[C@@H]1CCCN1C(=O)[C@@H]1CCC(=O)N1)C(=O)NCC(=O)N[C@@H](CC(C)C)C(=O)N[C@@H](CCSC)C(N)=O,n,n
COc1ccc(C(=O)NCC2Cc3cc(C)cc(-c4cc(C(C)=O)ccc4F)c3O2)c(OC)c1OC (stereo not drawn),n,n
COC[C@H]1CCCN1[C@H]1C[S+](=O)([O-])N[C@H]1COCc1ccccc1,n,n
CO[C@H]1C[C@@H]2CC[C@@H](C)[C@@](O)(O2)C(=O)C(=O)N2CCCC[C@H]2C(=O)O[C@H]([C@H](C)C[C@@H]2CC[C@@H](OCCO)[C@H](OC)C2)CC(=O)[C@H](C)/C=C(\C)[C@@H](O)[C@@H](OC)C(=O)[C@H](C)C[C@H](C)/C=C/C=C/C=C/1C,u,25µM
COc1cc(CN2CCOc3ccc(CN4CCN(CCO)CC4)cc3C2)ccc1F,n,n
CC(C)(CO)[C@@H](O)C(=O)NCCCC(=O)O,n,n
CC(CCN1CCCCc2nc(C)c(C)cc21)=NO[C@@H](C)c1cn([C@H](CO)Cc2ccccc2)nn1,n[8.59 µM],n[8.59 µM]
COc1ccc(C(=O)NCCN2Cc3cc(C)ccc3OC(C)C2)c(OC)n1 (stereo not drawn),2µM,n
CC(=O)OC1CC[C@]2(C)C(CCC3C2CC[C@]2(C)C(C4=CC(=O)OC4)C(OC(C)=O)CC32O)C1 (stereo partly drawn),0.71µM,1.4µM
Cc1cc(=O)oc2cc(NC(=O)[C@H](CCCCN)NC(=O)[C@H](CC3CCCCC3)NC(=O)OCC3c4ccccc4-c4ccccc43)ccc12,10µM,u
c1ccc(CCCN2CCN(CCOC(c3ccccc3)c3ccccc3)CC2)cc1,11µM,28µM
CCc1cccc(N(C)C(N)=Nc2cccc3ccccc23)c1,28µM,u
CC[C@H](C)[C@H](NC(=O)CNC(=O)[C@H](CCCNC(=N)N)NC(=O)[C@H](CO)NC(=O)[C@H](C)NC(=O)[C@H](Cc1ccc(O)cc1)NC(=O)[C@H](Cc1c[nH]c2ccccc12)NC(=O)[C@H](C)NC(=O)[C@@H]1CCCN1C(=O)[C@H](CC(N)=O)NC(=O)[C@@H](NC(=O)[C@H](CC(=O)O)NC(=O)[C@@H]1CCCN1C(=O)[C@@H](NC(=O)[C@H](CCCNC(=N)N)NC(=O)[C@@H](NC(=O)[C@H](CCC(=O)O)NC(=O)[C@H](CCSC)NC(=O)[C@H](CO)NC(=O)[C@H](Cc1cnc[nH]1)NC(=O)[C@H](CCCNC(=N)N)NC(=O)[C@H](Cc1cnc[nH]1)NC(=O)[C@@H](NC(=O)[C@H](CCCNC(=N)N)NC(=O)[C@@H](N)CO)[C@@H](C)O)[C@@H](C)CC)[C@@H](C)O)[C@@H](C)CC)C(=O)N[C@@H](CCCNC(=N)N)C(=O)N1CCC[C@H]1C(=O)N[C@H](C(=O)NCC(=O)N[C@@H](CCCNC(=N)N)C(=O)N[C@@H](Cc1ccccc1)C(N)=O)C(C)C,n,n
Cc1ccc2c(c1)CN(CCNC(=O)C(C)Oc1ccccc1)CC(C)O2 (stereo not drawn),n,n
CN(C)CCCN1c2ccccc2Sc2ccccc21,7.1µM,u
CC(=O)OC1CC(OC2C(O)CC(OC3C(O)CC(OC4CCC5(C)C(CCC6C5CC(O)C5(C)C(C7=CC(=O)OC7)CCC65O)C4)OC3C)OC2C)OC(C)C1OC1OC(CO)C(O)C(O)C1O (stereo not drawn),0.28µM,0.32µM
CNc1ccc2oc(C[C@H]3O[C@]4(CC[C@H]3C)O[C@H]([C@H](C)C(=O)c3ccc[nH]3)[C@H](C)C[C@H]4C)nc2c1C(=O)O,4.5µM,3.5µM
C=C(Br)CO[C@@H]1C=C[C@@H](c2ccccc2)O[C@@H]1COC,n[8.59 µM],n[8.59 µM]
C=CCOC(=O)N[C@H](C(C(=O)OC)=C(C)NCc1ccccc1)c1ccc(C)cc1,n[8.59 µM],x
CC(C)C[C@H](NC(=O)[C@H](CCCCN)NC(=O)[C@H](CCCNC(=N)N)NC(=O)[C@H](C)NC(=O)[C@H](CO)NC(=O)[C@H](CCCCN)NC(=O)[C@H](CCCNC(=N)N)NC(=O)[C@H](C)NC(=O)CNC(=O)[C@@H](NC(=O)[C@H](Cc1ccccc1)NC(=O)CNC(=O)CNC(=O)[C@@H](N)Cc1ccccc1)[C@H](C)O)C(=O)N[C@@H](C)C(=O)N[C@@H](CC(N)=O)C(=O)N[C@@H](CCC(N)=O)C(=O)O,n,n
SMILES,MARV entry inh,Lassa entry
CC1=CC[C@@H](C)O[C@@]2(C1)C(=O)N(Cc1ccc(F)cc1)c1ccccc12,n[8.59 µM],n[8.59 µM]
CCC1CN(Cc2ccc(COC)o2)Cc2cc(OC)ccc2O1 (stereo not drawn),u,n
O=C1N=c2ccc(N=Cc3c(O)[nH]c4ccccc34)cc2=N1,n,n
COc1ccc(-c2cc(=S)ss2)cc1,n,n
COC1(C)CC(c2ccccc2)c2c(c3ccccc3oc2=O)O1 (stereo not drawn),n,n
CCC(=O)O[C@]1(C(=O)CCl)[C@@H](C)C[C@H]2[C@@H]3CCC4=CC(=O)C=C[C@]4(C)[C@@]3(F)[C@@H](O)C[C@@]21C,u,n
CC[C@H](C)[C@H]1O[C@]2(CC[C@@H]1C)C[C@@H]1C[C@@H](C/C=C(\C)[C@@H](O[C@H]3C[C@H](OC)[C@@H](O[C@H]4C[C@H](OC)[C@@H](O)[C@H](C)O4)[C@H](C)O3)[C@@H](C)/C=C/C=C3\CO[C@@H]4[C@H](O)C(C)=C[C@@H](C(=O)O1)[C@]34O)O2,u,14µM
Clc1ccc(-n2cccc2CN2CCc3nnc(Cc4ccccc4)n3CC2)nc1,n,n
Clc1ccc(COC(Cn2ccnc2)c2ccc(Cl)cc2Cl)cc1 (stereo not drawn),u,35.5µM!
C=CCO[C@@H](Cn1ccnc1)c1ccc(Cl)cc1Cl,n,n
CC(C)/C(O)=C1/C(=O)OC(c2ccoc2)[C@@]2(C)C(O)C(O)[C@@]34OC5(C)OC67CC(C)(C(O)[C@@]6(O)C(O)[C@@]3(O5)C12)C(CC(=O)O)[C@@]74C (stereo partly drawn),n,n
COc1ccc(CN2CCOc3ccc(CN4CCC(O)(c5cccnc5)CC4)cc3C2)cc1OC,u,n
COc1cc(CCN)ccc1O,n,n
COc1ccc(NC(=O)c2ccc(-c3ccc(-c4noc(C)n4)cc3C)cc2)cc1OCCN(C)C,3.55µM,22.4µM
C[C@H]1CCC/C=C/C2C[C@H](O)C[C@H]2[C@H](O)/C=C/C(=O)O1 (stereo partly drawn),0.63µM,0.63µM!
